# Assay results: PubChem BioAssay (NCATS)
# Results filed as inconclusive are left out. Values without a mark were called inactive. Activity calls are given as the source filed them. Calls follow the shape of the dose curve; as a rule, active = well fitted inhibition curve with a large enough effect; inconclusive = small, poorly fitted or top-dose-only effect; inactive = flat fitted curve, though single readings scatter.
# Assay: P-glycoprotein substrates identified in KB-8-5-11 adenocarcinoma cell line, qHTS therapeutic library screen (AID 1346987); also: nearly all actives have a fitted effect of over 65% in size
# Settings: KB-8-5-11 (P-gp overexpressing) viability, CellTiter-Glo, 72 h; series mostly up to 44.5 µM; activity change, negative = cytotoxicity: at the top concentration
# Summary of the method: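 Steps: plate 500 KB-8-5-11 cells/well in DMEM + 10% FCS (colchicine removed); pin compounds in dose-response; incubate 72 h, 37 degree C, 5% CO2; add CellTiter-Glo, 5 min; read luminescence.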
# % is scaled to controls: 0 for no effect and ±100 for the full control effect; potency is read from the fitted curve at half-maximal effect.
SMILES,"activity change, negative = cytotoxicity",Potency,outcome
O=C(Cn1c(=O)sc2ccc(Cl)cc21)N1CCN(CCO)CC1,-14.6%,,
COc1cc2c(c(OC)c1OC)-c1c(cc3c(c1OC)OCO3)C[C@@H](C)[C@](C)(O)C2,,inactive,
C=C1CC2C3CCC4=CC(=O)C=C[C@]4(C)[C@@]3(F)[C@@H](O)C[C@]2(C)[C@@]1(O)C(=O)COC(C)=O (stereo not given in full),-9.95%,,
Clc1ccc(Nc2nc3ccccc3c3nc(C4CCCCC4)[nH]c23)cc1Cl,,16.4 µM (active),
CC(=O)O[C@@H]1CC2C(C)(C)C(=O)C=C[C@]2(C)C2CC[C@@]3(C)[C@H](c4ccoc4)OC(=O)[C@H]4O[C@]43[C@@]21C (stereo not given in full),-9.07% [at 17.3 µM],,
Fc1ccc(-c2nc(C3CCNCC3)sc2-c2ccnc(NC3CC3)n2)cc1,,13 µM (active),
Cn1ncc(Cl)c1-c1cc(C(=O)N[C@H](CN)Cc2ccc(F)c(F)c2)oc1Cl,,16.4 µM (active),
CCOc1ccc(CCNC(=O)c2cc3sc(Cl)cc3n2C)cc1OCC,-20.2%,,
Cc1ccccc1CNc1ncnc2c1ncn2[C@@H]1O[C@H](CO)[C@@H](O)[C@H]1O,-17.8%,,
C=C1C(=O)O[C@@H]2/C=C(\C)CC/C=C(/C=O)[C@H](OC)[C@@H](OC(=O)C(C)C)[C@@H]12,-3.84%,,
CCNC(=O)C#Cc1ccc2c(C(=Nc3ccc(CN(C)C)cc3)c3ccccc3)c(O)[nH]c2c1,,0.651 µM (active),
NC(N)=NC(=O)c1cnn(-c2cccc3ncccc23)c1C1CC1,-0.957%,,
CCCCOC(=O)C(=O)Nc1cccc(-c2nn[nH]n2)c1,32.1%,,
COc1ccc(CN2CCN(C(=O)CCNC(=O)c3ccc(C(C)(C)C)cc3)CC2)cc1,-27%,,
O=C(/C=C/c1ccccc1O)O[C@@H]1O[C@H](CO)[C@@H](O)[C@H](O)[C@H]1O,,,inactive
CCCCc1cc2c(=O)c(C(=O)OC)c[nH]c2cc1OCc1ccccc1,6.24%,,
CC(C)C[C@H](CO)Nc1nc(S[C@@H](C)c2ccccc2)nc2nc(N)sc12,-0.635%,,
CC(=O)O[C@H]1CC(C)(C)CC2[C@]13CO[C@@]21CCC2[C@@]4(C)CC[C@H](O[C@@H]5OC[C@H](O[C@@H]6O[C@H](CO)[C@@H](O)[C@H](O)[C@H]6O[C@@H]6OC[C@@H](O)[C@H](O)[C@H]6O)[C@H](O)[C@H]5O[C@@H]5O[C@H](CO)[C@@H](O)[C@H](O)[C@H]5O)[C@@](C)(CO)C4CC[C@@]2(C)[C@]1(C)C[C@H]3O (stereo not given in full),-5.92% [at 9.29 µM],,

SMILES,"activity change, negative = cytotoxicity",Potency,outcome
OC[C@H]1O[C@@H](OC/C=C/c2ccc(O)cc2)[C@H](O)[C@@H](O)[C@@H]1O,-5.86%,,
C[C@@]12C(=O)N(c3ccc(C(=O)Nc4cccc5cccnc45)cc3)C(=O)[C@@H]1[C@@H]1C=C[C@H]2C1,-23.8%,,
CC(=O)O[C@H]1C[C@@](O)(C(C)C)[C@@H]2[C@@H](OC(=O)c3ccc(O)cc3)CC(C)=CC[C@@]12C,-19% [at 17.3 µM],,
COC1CC(=O)C23C(=O)NC(CC(C)C)C2C(C)C(C)=CC3/C=C(\C)CCCC1O (stereo not given),-12.3% [at 17.3 µM],,
C=C(CCC1C(C)(O)CCC2C(C)(C)C(O)CCC12C)C(O)CO (stereo not given),-6.8%,,
Nc1nc(Nc2ccc3c(c2)CCC(N2CCCC2)CC3)nn1-c1cc2c(nn1)-c1ccccc1CCC2 (stereo not given),,14.6 µM (active),
NCCCC(=O)O,-6.24%,,
COc1ccc(NC(=O)c2ccc(-c3ccc(-c4nnc(C)o4)cc3C)cc2)cc1N1CCN(C)CC1,-13.9%,,
CC(C)(Cc1nc(-c2ccc(O)cn2)no1)C(=O)NC1=C(C(=O)O)CCCC1,-1.26%,,
NC(=O)C[C@@H](N)C(=O)O,-9.74%,,
Cn1ncc2cc(-c3cnc(N)c(Cl)c3N3CCC4(CCNC4=O)CC3)ccc21,1.5%,,
Nc1ncnc2c1nc(Cl)n2C1OC2COP(=O)(O)OC2C1O (stereo not given),,1.46 µM (active),
C[C@H](/C=C/[C@H](C)C(C)(C)O)[C@H]1CC[C@H]2/C(=C/C=C3C[C@@H](O)C[C@H](O)C3)CCC[C@]12C,,8.2 µM (active),
CCc1c[nH]c2ncnc(N3CC[C@](N)(CNC(=O)c4ccc(F)cc4F)C3)c12,-17.3%,,
CCC(C)/C=C(C)/C=C/C1=CC2=CC(=O)C3(C)OC(C)(O)C(C(=O)OC)C3C2=CO1 (stereo not given),2.48% [at 17.3 µM],,
C/C=C1\NC(=O)[C@H]2CSSCC/C=C/[C@H](CC(=O)N[C@H](C(C)C)C(=O)N2)OC(=O)C(C(C)C)NC1=O (stereo not given in full),,20.6 µM (active),
CCCCCCCC/C=C\CCCCCCCC(=O)OC[C@@H](O)[C@H]1OC[C@H](O)[C@H]1O,6.97%,,
